The list is not random: actives were taken first. Their share in the collection is about 7.3%.
Vaccinia Venus – qHTS for Stage-Specific Inhibitors of Vaccinia Orthopoxvirus: Venus Reporter Primary qHTS | AID 720580, 2013 | Vaccinia virus Venus reporter expression, fluorescence | Potency, µM (titrated, usually from 36.5 µM), actives largely listed as inhibitors | hit rate 0.46% among 330,000; calls by dose curve; tested in A549 cells; note: nearly all actives have a fitted effect of over 30% in size
FMDV inh – High Throughput Screening for Foot and Mouth Disease Virus Antivirals | hit rate 1.2% among 410,000 | AID 1159524, 2015 | Potency, µM (top dose mostly 57.9 µM), actives largely listed as inhibitors | FMDV antiviral cell-based qHTS; calls by dose curve; tested in HEK293T cells; note: read-out not given here; nearly all actives have a fitted effect of over 45% in size
HCMV inh – qHTS Assay for inhibitors of the human cytomegalovirus (HCMV). HFF cells, HCMV-luciferase reporter, 72 h; hits give low values. activity change, negative = inhibition, % at 57.5 µM. hit rate 4.5% among 410,000; in the data active = activity change below about -60%; inconclusive = no clear call, values can overlap the other calls; inactive = above about -39%
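Steps: HFFs plated, 16 h 37C; compounds added; HCMV-luciferase added to MOI 1 PFU/cell; 72 h 37C; OneGlo reagent, 5 min room temperature; luminescence read, normalized to controls.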
HCV inhibitor – qHTS Assay for Inhibitors of Hepatitis C Virus (HCV); Potency, µM (highest dose often 41.8 µM), most hits filed as inhibitors; AID 651820, 2012; hit rate 3.4% among 340,000; Huh7.5.1 HCVcc-Cre infection, luciferase reporter, 44 h; active = well fitted inhibition curve with a large enough effect; inconclusive = small, poorly fitted or top-dose-only effect, or another doubt; inactive = no such curve, though single readings can be large or run the other way
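Luciferase read-out (15 sec integration) after a 15 min room-temperature substrate step quantifies HCVcc-Cre infection. Cells, 1,000 per well, had compound added 4 h post-plating, then virus at ~0.5 moi, and were cultured 44 h.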
Vaccinia mCherry – qHTS for Stage-Specific Inhibitors of Vaccinia Orthopoxvirus: mCherry Reporter Primary qHTS | AID 720579, 2013 | Potency, µM (highest dose often 36.5 µM), most hits filed as inhibitors | Vaccinia virus mCherry reporter infection, fluorescence | hit rate 0.63% among 310,000; calls by dose curve; tested in A549 cells; note: nearly all actives have a fitted effect of over 35% in size
Each line names hits and unclear results; the compound was inactive in the other large screens; ! = a repeat was not active.

Cc1nc2ccccc2c(=O)n1NC(=O)c1c(O)c2c(n(CC(C)C)c1=O)CCCC2	HCMV inh inconclusive, HCV inhibitor inconclusive (no result: Vaccinia Venus, Vaccinia mCherry)
C/C(=N\NC(=S)NC1CCCCC1)c1ccc(Cl)c(Cl)c1	none (no result: Vaccinia Venus, Vaccinia mCherry)
CCOC(=O)c1cc2c3ccccc3n(CC)c2nc1N	HCV inhibitor inconclusive
COc1ccc(C(=O)N/C(=C/c2ccccc2F)C(=O)NCCN2CCOCC2)cc1OC	none (no result: Vaccinia Venus, Vaccinia mCherry)
CN(C)C(=O)C[C@@H]1CC[C@@H](NC(=O)C2CCC2)[C@@H](CO)O1	none (no result: HCV inhibitor)
CC1(C)OC(=O)C2(Cc3cc([N+](=O)[O-])ccc3N3CCCCC32)C(=O)O1 (configuration not stated)	none (no result: FMDV inh, HCMV inh, HCV inhibitor)
c1csc(-c2nc(N3CCOCC3)c3ccccc3n2)c1	FMDV inh inconclusive, HCV inhibitor 11µM
CCC[C@@H](/C=C/C(=O)OCC)NC(=O)C(F)(F)F	none (no result: Vaccinia Venus, FMDV inh, HCV inhibitor, Vaccinia mCherry)
CC(C)C(c1nnnn1Cc1ccccc1)N1C(=O)C(=O)c2ccccc21 (configuration not stated)	none (no result: Vaccinia Venus, FMDV inh, HCV inhibitor, Vaccinia mCherry)
CC(=O)Nc1cncc(-c2ccccc2F)n1	HCMV inh -95.5 (no result: HCV inhibitor)
O=S(=O)(c1ccc(NC(=S)NCc2ccco2)cc1)N1CCCC1	none
O=C(CCl)N(c1ccccc1)C1CCS(=O)(=O)C1 (configuration not stated)	Vaccinia Venus 11.2µM, FMDV inh inconclusive, HCMV inh -102.6, HCV inhibitor 22.4µM, Vaccinia mCherry 10µM
CCC(C)Cn1cnc2c(Sc3c([N+](=O)[O-])ncn3C)nc(N)nc21 (configuration not stated)	Vaccinia Venus inconclusive, FMDV inh inconclusive, Vaccinia mCherry 15.8µM
Cc1cc2c(n1-c1ccc(C(=O)NCc3ccc(OC(C)C)cc3)cc1)CCCC2	HCMV inh -98.6, Vaccinia mCherry inconclusive (no result: HCV inhibitor)
FC(F)Oc1ccc(NC(=S)NCc2cccnc2)cc1	none
O=C(Nc1ccccc1N1CCOCC1)c1ccc([N+](=O)[O-])s1	Vaccinia Venus 7.94µM, HCMV inh inconclusive, HCV inhibitor 11.2µM, Vaccinia mCherry 4.47µM
COC(=O)c1c(NC(=O)/C=C/C(=O)O)sc(C)c1-c1ccc(C(C)C)cc1	FMDV inh 14µM, HCMV inh inconclusive
COc1ccc(S(=O)(=O)N2CCCCCC2)cc1C(=O)N(C)Cc1ccc(C(C)(C)C)cc1	FMDV inh inconclusive, HCV inhibitor 14.1µM, Vaccinia mCherry inconclusive
COc1ccc(CCNC(=O)c2cc(S(=O)(=O)N3CCC4(CC3)OCCO4)ccc2F)cc1OC	HCV inhibitor 11.2µM
COc1ccc(S(=O)(=O)N2CCCCCC2)cc1C(=O)N(C)Cc1ccc(F)cc1	none
Cc1ccc(NC(=O)C2(C)CCN2C(=O)Cc2ccc(-c3ccccc3)cc2)cc1 (configuration not stated)	FMDV inh inconclusive, HCMV inh -63 (no result: HCV inhibitor)
Cc1cccc(C)c1-n1nnnc1C(c1cc2ccccc2o1)N1CCC(n2c(=O)[nH]c3ccccc32)CC1 (configuration not stated)	Vaccinia Venus inconclusive, FMDV inh 10µM, HCMV inh -67, Vaccinia mCherry inconclusive (no result: HCV inhibitor)
CC(C)CC1C(=O)N(Cc2cn(CC3CCCCC3)nn2)CCS(=O)(=O)N1Cc1ccc(-c2ccc(Cl)c(Cl)c2)cc1 (configuration not stated)	Vaccinia Venus inconclusive (no result: HCV inhibitor)
O=[N+]([O-])c1ccc(N2CCCCCC2)c2nonc12	none
CCCCOc1ccc(C(=O)NCCc2csc(-c3ccc(OC)cc3)n2)cc1	Vaccinia Venus inconclusive, FMDV inh inconclusive, HCMV inh -60.8, Vaccinia mCherry inconclusive (no result: HCV inhibitor)
Nc1nc(N)nc(-c2cc(F)ccc2O)n1	Vaccinia Venus 10µM, Vaccinia mCherry inconclusive
COC(=O)C1(C)NC(c2ccc(O)cc2)C2C(=O)N(c3ccc4c(c3)OCCO4)C(=O)C21 (configuration not stated)	HCMV inh -73.3 (no result: Vaccinia Venus, Vaccinia mCherry)
CCc1ccc(Nc2nnc(SCC(=O)Nc3sccc3C(N)=O)s2)cc1	FMDV inh inconclusive, HCV inhibitor inconclusive
CC1(C(=O)Nc2ccc3nc[nH]c3c2)CCN1C(=O)Cc1ccc(-c2ccccc2)cc1 (configuration not stated)	FMDV inh 32µM, HCMV inh inconclusive (no result: HCV inhibitor)
